Assay outcomes (PubChem)
Six1-Eya2 blk: qHTS Assay for Inhibitors of the Six1/Eya2 Interaction; 0.56% of 360,000 active; activity change, % (test concentration not listed); AlphaScreen GST-Six1/His-Eya2 binding, biochemical; stronger effect = lower value; Homeobox protein SIX1 (Homo sapiens) + Protein phosphatase EYA2 (Homo sapiens), …; further: on the % scale 0 is the no-effect control and ±100 the full control effect
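GST-Six1 + His-Eya2 (5X stock: 250/500 nM); Tris pH 8.0, 300 mM NaCl, 0.05% BSA, 0.02% Tween 20; GSH donor/Ni acceptor beads; 1 h 37 °C dark; AlphaScreen readout.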
CtBP-E1A inh: qHTS Assay for Inhibitors of the CtBP/E1A Interaction; activity change, % (test concentration not listed); 0.49% of 340,000 active; AID 651724, 2012; AlphaScreen GST-E1A/His-CtBP binding, 1536-well; stronger effect = lower value; further: on the % scale 0 is the no-effect control and ±100 the full control effect
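Steps: dispense buffer (Tris pH 8.0, NaCl 300 mM, TCEP 1 mM, BSA, Tween 20); add 5X protein mix (GST-E1A, His-CtBP, 125 nM each); pin 23 nL compound; 2 h at 37 °C, dark; add 5X beads (50 ug/mL); 1 h; read.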
MBNL1-CUG inh: qHTS Assay for Inhibitors of MBNL1-poly(CUG) RNA binding; TR-FRET MBNL1-His/biotin-(CUG)12 binding, 665/545 ratio; AID 2675, 2010; Potency, µM (series often up to 57.5 µM), without a hit: top-dose activity change, negative = inhibition, usual class: inhibitors; 0.036% of 280,000 active; active means well fitted inhibition curve with a large enough effect in the signal ratio, with a control signal flat, not every such curve was filed as active; inconclusive means small, poorly fitted or top-dose-only effect, or effect the other way, or a change in a side signal; inactive means no such curve, though single readings can be large or run the other way; the % refers to the signal ratio; further: potency means the concentration at half of the fitted maximal effect; on the % scale 0 is the no-effect control and ±100 the full control effect
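Compound titration spanned 92 nM–58 uM against the MBNL1-His/biotin-(CUG)12 complex. After 60 min at room temperature with 5 nM streptavidin-XL665 and 0.055 ng/ul terbium anti-His, ratiometric 665/545 nm emission (Ex 340 nm) normalized to controls.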
uPA generation: qHTS for Inhibitors of Cell Surface uPA Generation; cell surface uPA generation assay, qHTS; 0.31% of 330,000 active; Potency, µM (titrated, usually from 38.3 µM), for the others: at the top dose activity change, negative = inhibition, usual class: inhibitors; AID 540303, 2011; active means well fitted inhibition curve with a large enough effect; inconclusive means small, poorly fitted or top-dose-only effect; inactive means no such curve, though single readings can be large or run the other way; tested in mouse RAW 264.7 cells; further: potency means the concentration at half of the fitted maximal effect; on the % scale 0 is the no-effect control and ±100 the full control effect; nearly all actives have a fitted effect of over 55% in size
Mito fusion yeast: qHTS Assay for Small Molecule Inhibitors of Mitochondrial Division or Activators of Mitochondrial Fusion | AID 485298, 2010 | S. cerevisiae fusion-defective mutant growth rescue, CellTiterGlo 48 h | Potency, µM (doses to about 46.1 µM), for inactives: top-dose growth rescue (activation), usual class: activators | 0.23% of 320,000 active; active means well fitted activation curve with a large enough effect; inconclusive means small, poorly fitted or top-dose-only effect; inactive means no such curve, though single readings can be large or run the other way; further: potency means the concentration at half of the fitted maximal effect; % of control where 0% means no effect; nearly all actives have a fitted effect of over 45% in size
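Growth-rescue viability read-out: after 48 h at the non-permissive 37C in glycerol/ethanol YPEG, yeast mitochondrial fusion mutants are measured by CellTiterGlo luminescence; compounds (23 nl pinned per well) restoring growth score as division inhibitors or fusion activators.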
Active calls of the source: *; ? = inconclusive; nt = not tested or not shown; [ ] = another dose, or the depositor's remark. A selection: hits, their analogues and other compounds. The true share with any hit is near 1.1%. Unless noted, no stated cut-off is given here; in the data, active means activity change below about -65%; inconclusive means mostly about -30% to -63%; inactive means weaker than that.

SMILES	Six1-Eya2 blk	CtBP-E1A inh	MBNL1-CUG inh	uPA generation	Mito fusion yeast
Cc1cc(C)c2nc(Cl)c(CN(Cc3ccco3)C(=O)Nc3ccccc3C)cc2c1	-7.0	7.4	-11.3%	?	7.08µM*
Cc1ccc(F)cc1C(=O)N1CCCCC1c1cc(C(=O)NC(C)C)no1 (stereo not given)	4.1	6.5	nt	nt	nt
O=C(CCC(=O)Nc1ccc(Br)cc1)N/N=C/c1cc([N+](=O)[O-])ccc1O	-2.6	-15.2	-14.0%	2.1%	2.3%
Oc1[nH]c2ccccc2c1N=NC(=S)N1CCOCC1	-91.7*	-65.8*	nt	?	-9.0%
Cc1cccc(NC(=O)C2CCN(S(=O)(=O)c3c(C)c(C)cc(C)c3C)CC2)n1	-24.5	0.8	nt	-5.2%	20µM*
CN(CCCn1ccc(NC(=O)OCc2ccccc2)nc1=O)CCc1ccccn1	3.9	-9.4	nt	nt	nt
Cc1c(C(=O)N/N=C/c2ccc(Cl)cc2)[nH]c2ccc(Cl)cc12	-3.8	nt	-3.6%	0.355µM*	9.7%
O=C(N/N=C/c1sc(=O)[nH]c1-[n+]1ccc2ccccc2c1)c1ccccc1[O-]	?	-75.2*	?	4.2%	1.3%
O=C(NC(=S)NNC(=O)c1cnccn1)c1ccc(F)cc1	-91.9*	nt	5.9%	?	0.1%
COc1cc(SC)ccc1C(=O)NC1CCCCC1	-0.5	5.4	8.1%	-3.5%	31.6µM*
COc1cccc(C(=O)NCC[N+](C)(C)C)c1	5.7	2.7	nt	nt	nt
CCOc1ccc2[nH]c3ncccc3c(=O)c2c1	-15.6	-1.7	?	-2.7%	8.9%
CCCS(=O)(=O)NC(=O)C1(C)CCCN(C(=O)c2cc(F)cc(F)c2)C1 (stereo not given)	4.2	6.4	nt	nt	nt
Cc1cccc(NCc2cc(Cl)cc(Cl)c2O)n1	-17.3	13.4	-3.8%	-9.4%	?
Cc1nc(N/N=C/c2ccc(O)cc2)c2cnn(-c3ccccc3)c2n1	?	-75.6*	-1.8%	-25.2%	22.6%
COc1ccccc1C(=O)NNC(=S)NC(=O)c1cccs1	nt	nt	-4.4%	nt	3.3%
Cc1nn(Cc2c(Cl)cccc2Cl)c(C)c1NC(=O)c1cc(C(C)C)on1	0.6	1.5	-6.6%	3.16µM*	2.2%
O=C(NCc1ccccc1)C(c1ccc(C(F)(F)F)cc1)n1c(=O)c(-c2cc3ccccc3[nH]2)nc2ccccc21 (stereo not given)	44.2	24.7	nt	nt	nt
CC(=O)NC(c1cccc([N+](=O)[O-])c1)c1c(OC(C)=O)ccc2ccccc12 (stereo not given)	-8.5	-1.0	nt	2.5%	nt
O=C(Nc1ccccc1Cl)c1cc(C2CCCN(C(=O)c3ccccc3)C2)on1 (stereo not given)	0.5	-7.2	nt	nt	nt
COC(=O)c1sc2cc(C(F)(F)F)cnc2c1-c1cccnc1	-72.1*	-15.1	24.3%	nt	-6.8%
COc1ccccc1C1CC(c2ccc(Br)cc2)=NN1C(=O)c1cccnc1 (stereo not given)	-17.0	-11.6	22.1%	-12.1%	15.8µM*
O=C(CSc1nc2ccccc2n1-c1ccccc1)Nc1ncc(Cl)cc1Cl	-9.0	6.0	?	-6.8%	20µM*
COc1ccc(/C=N/Nc2snc(SC)c2C#N)cc1OC	-17.4	?	4.3%	-3.7%	-0.2%
CCCCC(=O)NC(c1ccccc1)c1ccc2cccnc2c1O (stereo not given)	-66.3*	?	33.4%	-13.6%	-1.2%
SMILES	Six1-Eya2 blk	CtBP-E1A inh	MBNL1-CUG inh	uPA generation	Mito fusion yeast
CNc1nc(-c2ccccn2)nnc1-c1ccccc1	-92.7*	-94.8*	-0.5%	-10.2%	0.6%
Oc1cccc(NC(=S)N=Nc2c(O)[nH]c3ccccc23)c1	?	-68.5*	?	0.7%	19.1%
c1ccc(-c2noc(-c3ccco3)n2)nc1	-6.3	-4.7	2.0%	-1.1%	-7.4%
CCOc1ccc(C(=O)C(CCC(CN(C)C)C(=O)c2ccc(OCC)cc2)CN(C)C)cc1 (stereo not given)	3.5	-13.6	nt	1.12µM*	16.3%
Cc1cc2c(c(=O)n1Cc1ccccc1)C1O[C@](c3ccsc3)(Cc3ccccc31)O2	nt	nt	8.9%[11.5 µM]	nt	12.9%[9.22 µM]
N#Cc1c(SCC(=O)Nc2ccc(C(F)(F)F)cc2)sc2c(O)cc(=O)[nH]c12	-2.5	-4.6	32.7%	2.9%	4.7%
